An excerpt weighted towards active compounds, which were near 3.9% of everything screened.
TROY NFkB inh – inhibitors of TROY-dependent NF-kB signaling. Q293 LMP1-TROYcd NF-kB luciferase reporter, 4 h. AID 1347056. 360,000 tested, 0.98% active. inhibition, % at 10 µM;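 active means compounds whose plate-normalised and pattern-corrected inhibition of the luciferase reporter signal at the single screening dose is 50% or more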
C8 TRAIL sens – caspase-8 TRAIL sensitization | NB7+C8 cells + TRAIL, ATPlite viability luminescence | inhibition (viability loss, TRAIL sensitization), % at 10 µM | 360,000 tested, 1% active | AID 624354;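 active means compounds causing at least 50% loss of cell viability in the single-dose screen, relative to plate controls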
TWEAK Fn14 block – blocks TWEAK-Fn14 interaction in a reporter cell assay | TWEAK-stimulated Fn14 reporter cells, luciferase luminescence, 8 h | inhibition, % at 10 µM | AID 1159606 | 360,000 tested, 2% active; in the data active means inhibition above about 50%
HSP90 refold inh – HSP90 refolding inhibition in rabbit reticulocyte lysate; 290,000 tested, 0.91% active; inhibition, % at 5.6 µM; luciferase refolding luminescence, 3 h;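 active means inhibition above the screen-wide mean plus 3 SD, computed separately per campaign, cut at about 16% in these data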;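 further: 0% = DMSO wells and 100% = 60 µM geldanamycin wells; inhibitors lower the luminescence because luciferase stays unfolded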
HIF-2a inh – HIF-2a inhibition. inhibition, % at 18.8 µM. AID 624352. 786-0 RCC cells HIF-2a reporter, luciferase luminescence, overnight. 360,000 tested, 0.72% active;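 active means inhibition of the luminescence signal of 40% or more relative to plate controls, in a single-dose primary screen at 18.75 µM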
aSyn 5UTR inh – MLPCN primary screen, SNCA 5' untranslated region. alpha-synuclein 5'UTR reporter, inhibitor activity. inhibition, % (tested at 7.5 µM). 300,000 tested, 0.82% active. AID 1813; in the data active means inhibition above about 60%;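 further: H4 neuroglioblastoma cells stably carrying SNCA 5'UTR luciferase fusion; 0% = DMSO wells and 100% = positive control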
Mdm2 MdmX conf – confirmation of inhibitors of human Mdm2/MdmX interaction, set 2; shares compounds with HIF-2a inh; SaOS-2 split-luciferase Mdm2/MdmX complementation, luminescence; inhibition, % at 8 µM; 740 tested, 99% active;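 active means mean inhibition of the luminescence signal across two replicates at or above 26 percent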
HIF-2a conf – confirmation of HIF-2a inhibitors. AID 651580. 786-0 RCC cells, HIF-2a luciferase reporter luminescence, overnight. shares compounds with HIF-2a inh. inhibition, % at 18.8 µM. 1,800 tested, 56% active;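 active means mean inhibition across four replicates of at least 40 percent at the single tested concentration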
HIF-1a counter – HIF-1a inhibition counter-screen for HIF-2a hits | inhibition, % at 18.8 µM | MiaPaCa-2 HIF-1a luciferase reporter, desferoxamine, overnight | 1,800 tested, 72% active | AID 651589 | shares compounds with HIF-2a inh;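 active means mean inhibition of the reporter signal across four replicates at the single tested dose of 50% or more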
An asterisk follows results filed as active.

Screening COC(=O)C1=C(C(=O)OC)C2OC1c1cc3ccccc3cc12 returned TROY NFkB inh -10.8, C8 TRAIL sens -6.6, TWEAK Fn14 block 12.9, HIF-2a inh 85.6*, HIF-2a conf 83.8* and HIF-1a counter 59.2*.
Screening CCOC(=O)[C@]12Cc3cc(Cl)ccc3[C@H]1N(C1CCCCC1)C(=O)c1ccccc12 returned TROY NFkB inh 57.0*, C8 TRAIL sens 95.5*, TWEAK Fn14 block 89.8*, HIF-2a inh 85.5*, HIF-2a conf 96.8* and HIF-1a counter 105.0*.
`CCCCCn1c(=O)c(C(=O)NCc2ccncc2)c(O)c2ccccc21` gave TROY NFkB inh 41.8, C8 TRAIL sens -4.3, TWEAK Fn14 block -9.8, HSP90 refold inh 1.8, HIF-2a inh 46.1*, aSyn 5UTR inh 65.3*, HIF-2a conf 4.7 and HIF-1a counter -21.8.
`c1ccc(-c2cc(-c3ccccc3)[n+](-c3ccccc3)c(-c3ccccc3)c2)cc1` gave TROY NFkB inh 70.6*, C8 TRAIL sens 75.2*, TWEAK Fn14 block 86.5*, HSP90 refold inh 5.1, HIF-2a inh 8.2, aSyn 5UTR inh -0.9 and Mdm2 MdmX conf 101.7*.
COCCNC(=O)c1c(N)n(Cc2ccco2)c2nc3ccccc3nc12 was read as TROY NFkB inh 13.2, C8 TRAIL sens 7.0, TWEAK Fn14 block 23.0, HSP90 refold inh 2.3, HIF-2a inh 1.1 and aSyn 5UTR inh -17.3.
Screening O=C(CCc1ccccc1)N1Cc2cc(N3CCOCC3)ccc2-n2nncc2C1 returned TROY NFkB inh -7.3, C8 TRAIL sens 1.1, TWEAK Fn14 block -26.7 and HIF-2a inh 10.8.
`COc1cccc(C(c2nnnn2-c2ccc3c(c2)OCCO3)N2CCC(n3c(=O)[nH]c4ccccc43)CC2)c1OC` (stereo not drawn) gave TROY NFkB inh 33.3, C8 TRAIL sens -20.7, TWEAK Fn14 block 32.7 and HIF-2a inh -44.9.
O=[N+]([O-])c1[nH]cnc1Br was read as TROY NFkB inh -5.0, C8 TRAIL sens 10.9, TWEAK Fn14 block -1.4 and HIF-2a inh 4.1.
Screening CCOC(=O)[C@]12Cc3cc(OC)ccc3[C@H]1N(C(C)C)C(=O)c1cc(OC)ccc12 returned TROY NFkB inh 51.6*, C8 TRAIL sens 54.6*, TWEAK Fn14 block -7.6, HIF-2a inh 51.8*, HIF-2a conf 89.6* and HIF-1a counter 95.8*.
Screening O=C(c1ccco1)c1cn(Cc2ccccc2Cl)c2ccccc12 returned TROY NFkB inh -8.0, C8 TRAIL sens -5.1, TWEAK Fn14 block -20.4, HSP90 refold inh 10.3, HIF-2a inh -26.3 and aSyn 5UTR inh 16.9.
For O=C(c1cccc(Cl)c1)C1CCCN(Cc2cccc3cnccc23)C1 (stereo not drawn) the results were TROY NFkB inh 7.7, C8 TRAIL sens 17.5, TWEAK Fn14 block 25.6, HSP90 refold inh -0.3, HIF-2a inh 26.7 and aSyn 5UTR inh 18.8.
Screening CC12CCC3C(CCC4(O)CC(O)CCC34C=NO)C1(O)CCC2C1=COC(=O)C1 (stereo not drawn) returned TROY NFkB inh 35.0, C8 TRAIL sens 68.5*, TWEAK Fn14 block 75.6*, HIF-2a inh 73.8*, HIF-2a conf 24.8 and HIF-1a counter 102.4*.
Screening CCOC(=O)[C@]12Cc3cc(C)ccc3[C@H]1N(C)C(=O)c1cc(OC)ccc12 returned TROY NFkB inh 31.3, C8 TRAIL sens 38.4, TWEAK Fn14 block 26.9 and HIF-2a inh 36.8.
CC1=CC(O)C(O)C2(C)C1CC1OC(=O)CC3C(C)C(O)C(=O)C2C13CO (stereo not drawn) was read as TROY NFkB inh 3.5, C8 TRAIL sens 5.7, TWEAK Fn14 block 10.6, HIF-2a inh 45.5*, HIF-2a conf 35.9 and HIF-1a counter -64.7.
For N#CSCC(=O)N1c2ccccc2CCc2ccccc21 the results were TROY NFkB inh 13.6, C8 TRAIL sens 3.7, TWEAK Fn14 block 28.8, HSP90 refold inh -3.8, HIF-2a inh 41.5*, aSyn 5UTR inh -84.0, HIF-2a conf 28.0 and HIF-1a counter 71.8*.

Compound activity as filed in PubChem BioAssay.
